According to PubChem BioAssay AID1851 (National Center for Advancing Translational Sciences (NCATS), 2009):
Screen size: about 16,000 compounds; about 5,800 (36%) were called active. Inconclusive results (about 23%) are left out. Calls follow the shape of the dose curve; as a rule, active = well fitted curve in the direction sought with a large enough effect; inconclusive = small, poorly fitted or top-dose-only effect, or effect the other way; inactive = no such curve, though single readings can be large or run the other way. The list shows a part of the results.

The molecules below were run against Cytochrome P450 2C19 (Homo sapiens) (UniProt P33261) (assay: Cytochrome panel assay with activity outcomes). Conditions: recombinant CYP, pro-luciferin dealkylation, luminescence, p450-cyp2c19; series mostly up to 57.1 µM; activity, negative = inhibition: at the top concentration.
% is scaled to controls: 0 for no effect and ±100 for the full control effect.

Cytochrome P450 2C19 (Homo sapiens), sequence (P33261 whole entry, looked up): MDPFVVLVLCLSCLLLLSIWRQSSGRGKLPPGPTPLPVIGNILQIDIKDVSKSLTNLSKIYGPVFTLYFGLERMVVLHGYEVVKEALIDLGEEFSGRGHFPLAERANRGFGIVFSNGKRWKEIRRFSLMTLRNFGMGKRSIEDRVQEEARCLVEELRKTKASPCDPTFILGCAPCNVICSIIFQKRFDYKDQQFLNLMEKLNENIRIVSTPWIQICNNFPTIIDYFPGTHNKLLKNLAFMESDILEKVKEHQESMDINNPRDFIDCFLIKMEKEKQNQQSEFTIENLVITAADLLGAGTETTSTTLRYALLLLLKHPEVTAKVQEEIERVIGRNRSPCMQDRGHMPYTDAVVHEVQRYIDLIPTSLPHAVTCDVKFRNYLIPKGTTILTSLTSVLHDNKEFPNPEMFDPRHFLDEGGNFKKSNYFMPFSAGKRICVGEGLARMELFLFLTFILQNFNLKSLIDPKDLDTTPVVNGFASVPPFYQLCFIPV

activity, negative = inhibition, inactive:
CCCN1CCN(CCCNC(=O)Cn2nc(-c3ccc(C)cc3)ccc2=O)CC1 -22.7%
CN(C)C(=O)c1ccc(-c2nccc(NCc3ccccc3)n2)cc1 -44.6%
CO/N=C(\C(=O)N[C@@H]1C(=O)N2C(C(=O)O)=C(COC(C)=O)CS[C@@H]12)c1csc(N)n1 -19% [at 25.6 µM]
O=C(c1ccccc1-c1nc(-c2ccccc2)no1)N1CCOCC1 -3.39%
O=C(O)c1cc(=O)[nH]c(SCc2ccccc2)n1 -23.4% [at 11.4 µM]
CC(C)(C)CNCCO 7.05% [at 11.4 µM]
CCOc1c2ccc(C(=O)NCc3ccco3)cc2nn1CC -25.6%
CN(C)c1ncc2nc(-c3cc(F)cc(F)c3)c(=O)n(CCc3ccccc3)c2n1 13.3%
CN1CCc2c(sc3c2c(=O)n(-c2ccccc2)c2nncn32)C1 -9.84%
O=C(O)[C@@H](O)[C@@H](O)[C@H](O)[C@H](O)CO 2.53% [at 11.4 µM]
Cc1ccccc1OCC(=O)Nc1sc(C(=O)Nc2cccc(C)c2C)c(C)c1C#N 4.91%
CCOC(=O)c1sc2c(c1C)c(=O)c(C(=O)OCC)cn2CC -25.8%
CCOc1ccc(-c2c[n+](=O)c3c(n2[O-])CCCC3)c(OCC)c1 -9.98%
COc1cc(C(=O)Nc2nc3ccc4nc(C)sc4c3s2)cc(OC)c1OC 4.14%
CC1(C)CC(=O)c2cnc(N)nc2C1 -28.8%
CN(C)c1ncc2nc(-c3ccc(Cl)cc3)c(=O)n(Cc3cccs3)c2n1 34.8%
CCOc1cc(CC(=O)N[C@@H](CC(C)C)c2ccccc2N2CCCCC2)ccc1C(=O)O 18.6% [at 25.6 µM]
N=C(N)C(N=Nc1ccccc1)C(=N)N (stereo not given) -2.71% [at 11.4 µM]
C/C(=N/S(=O)(=O)c1ccc(Cl)c(Cl)c1)OCC(C)(C)C 58.8% [at 11.4 µM]
CNCC[C@@H](Oc1ccccc1C)c1ccccc1 11.6%
O=C(c1csnn1)N1CCC2(CCN(Cc3nccs3)CC2)CC1 5.37%
CC(=O)Nc1ccc2c(c1)OCCOCCOc1cc(NC(C)=O)ccc1OCCOCCOCCO2 -22.4%
COc1ccc(OC)c2[nH]c(=O)c(CCNC(=O)c3ccc(S(=O)(=O)N(C)C)cc3)cc12 -21.1%
CSc1nc(N)c2ncn([C@H]3O[C@H](COP(=O)(O)OP(=O)(O)O)[C@@H](O)[C@@H]3O)c2n1 -16.9%
CS(=O)(=O)N1CCC2(CCN(Cc3ccncc3)CC2)CC1 -33.9%
CNc1nc(-c2cccc(NS(C)(=O)=O)c2)nc2ccccc12 -23.8%
CN(C)C(=O)c1ccc(-c2cncnc2Nc2ccccc2)cc1 -27.6%
CC(=O)O[C@]1(C(C)=O)CC[C@@H]2[C@@H]3C=C(C)C4=CC(=O)CC[C@@]4(C)[C@H]3CC[C@]21C -8.41% [at 25.6 µM]
Cc1cc2c(cc1S(N)(=O)=O)S(=O)(=O)CCC2 13.4% [at 25.6 µM]
COCCCNC(=O)CCC(=O)Nc1ccc2nc(N3CCOCC3)cc(C)c2c1 30.1%
Cc1ccccc1C(=O)NNC(=O)c1ccc(F)cc1 -21.3%
O=C(c1cc(C(F)(F)F)cc(C(F)(F)F)c1)N1CCC[C@@]2(CCN(c3ccncc3)C2)C1 0.411%
C/C(CCC(=O)OC[C@@H]1O[C@H](C#Cc2ccccc2)C=C[C@@H]1Oc1ccc(C)cc1)=N/OC[C@@H](O)COCc1ccco1 -32.2% [at 11.4 µM]
CCC(=O)NC(NCC1CCCO1)C(Cl)(Cl)Cl (stereo not given) -28.2%
CCCC[C@]1(C2CCCC2)Cc2cc(OCC(=O)O)c(Cl)c(Cl)c2C1=O 14.2%
O=C1[C@H]2[C@H]3[C@H](O)[C@H](O)C/C(=N/OC[C@@H](O)COCc4ccco4)[C@H]3CC[C@@H]2C(=O)N1Cc1ccc2c(c1)OCO2 4.07% [at 11.4 µM]
NC(=O)N[C@H]1NC(=O)NC1=O -5.57% [at 25.6 µM]
CC(Oc1ccc(O)cc1)(P(=O)(O)O)P(=O)(O)O 29%
CCC(=O)[C@@]1(C)[C@H](C)C[C@@H]2[C@@H]3CCC4=CC(=O)C=C[C@@]4(C)[C@H]3[C@H](O)C[C@]21C -27.9% [at 25.6 µM]
Cc1ccc(-n2c(SCc3ccc([N+](=O)[O-])cc3)nc3ccccc3c2=O)cc1 -12.2%
Nc1nnc(CC(=O)N/N=C/c2cccc([N+](=O)[O-])c2)s1 -11.2%
O=[N+]([O-])c1ccc(/C=N/Nc2cc(Cl)nc(-c3ccccc3)n2)cc1 17.3%
COc1ccc(NC(=O)N2CCCC3(CCN(C(=O)c4csnn4)CC3)C2)cc1 -7.72%
CC(C)N(CC(=O)O)CC(=O)O -17.1% [at 11.4 µM]
C/C(=C(/CCO)SSC[C@@H]1CCCO1)N(C=O)Cc1cnc(C)nc1N -29% [at 25.6 µM]
COCC(=O)N1CCN(c2ccc([N+](=O)[O-])cc2)CC1 -7.34%
CC[N+](CC)(CC)CC -13.4%
COc1ccc(S(=O)(=O)NCCC(=O)NCc2ccc(F)cc2)cc1 -27.1%
O=c1c2ccccc2nc2n1CCC2 -19.1%
CN(C)CCCn1cnc2cc(Cl)c(Cl)cc21 51.6% [at 11.4 µM]
Cc1c(/C=N/NC(=O)c2ccc3c(c2)OCO3)cnn1C -22.6%

AC50, active:
COc1cccc(/C=N/NC(=O)c2cccc([N+](=O)[O-])c2)c1OS(=O)(=O)c1ccc(C)cc1 4.47 µM
O=C(c1ccccc1)c1ccc2nc(-c3ccc(NC(=O)c4ccccc4Br)cc3)[nH]c2c1 5.62 µM
Clc1ccc(-c2nnc(-c3ccccc3)c(N3CCSCC3)n2)cc1 14.1 µM
COc1ccc(OC)c2[nH]c(=O)c(CCNS(=O)(=O)c3ccc(C)cc3)cc12 15.8 µM
CCn1c(C)cc(/C=C2\SC(=O)N(CC(=O)Nc3ccc(C)c(C)c3)C2=O)c1C 1.12 µM
CCC(c1nnnn1CCOC)N1CCN(C(=O)c2ccco2)CC1 (stereo not given) 3.98 µM
Cc1ccc(-n2ccc(=O)c(-c3ccnc(SCc4cccc(Cl)c4)n3)n2)cc1 3.55 µM
C=CCN(CC=C)C(=O)C(=O)c1cc(C)n(-c2ccc([N+](=O)[O-])cc2)c1C 0.126 µM
CCC/C=C(\CCC)C(NS(=O)(=O)c1ccc(Cl)cc1)c1ccc(C(=O)OC)cc1 (stereo not given) 1.58 µM
O=S(Cc1ccc(Br)cc1)Cc1nnc(SCc2ccc(Cl)cc2)n1-c1ccccc1 (stereo not given) 10 µM
Cc1cc(C)c2c(-n3cccc3)nn(CC#N)c2n1 11.2 µM
CCc1ccc(NC(=O)Cn2nc(C(F)(F)F)c3c2CCC3)cc1 7.94 µM
O=C(OCc1nnc(-c2ccccc2)o1)c1ccc2c(c1)OCCO2 8.91 µM
C[C@@H]1O[C@H]2C3=C(C(=O)[C@H]4O[C@@H]4[C@H]3O)[C@@H]1[C@@H]1[C@@H](C)OC=C3[C@H](O)[C@H]4O[C@@H]4/C(=N\OCc4ccccc4)[C@]312 0.631 µM
Cc1cccc(-n2cccc2)c1C#N 17.8 µM
C=CC[C@@H]1C=C[C@H](Oc2ccc(C)cc2)[C@H](COC(=O)NCc2cccc3ccccc23)O1 1.26 µM
COc1ccc(CNC(=O)C(c2ccc(C)cc2)N(Cc2cccs2)C(=O)c2ccc3c(c2)OCCO3)cc1 (stereo not given) 2.82 µM
COc1ccc(CNC(=O)Cc2csc(Nc3nc(=S)[nH]c4ccccc34)n2)cc1 2.82 µM
Cc1c(NC(=O)CCCOc2ccccc2)cccc1[N+](=O)[O-] 2.51 µM
C(=N\Nc1nc(Nc2ccccc2)nc(N2CCOCC2)n1)/c1c[nH]c2ccccc12 8.91 µM
Cc1ccc(Oc2ncc(CN3CCOCC3)s2)cc1 1.78 µM
COC(=O)c1sccc1NC(=O)CSc1ccccc1NS(=O)(=O)c1ccc(Cl)cc1 0.794 µM
COc1ccc(Cn2c(SCc3ccccc3C)nc3cc(OC)c(OC)cc3c2=N)cc1 20 µM
CN1CCN(c2ncnc3ccc(-c4ccccc4Cl)cc23)CC1 3.98 µM
COc1ccc(CCC(C)NC2C3CC4CC(C3)CC2C4)cc1 (stereo not given) 25.1 µM
COc1cccc(NC(=O)c2cc(-c3cccnc3)nc3c(Cl)cccc23)c1 6.31 µM
c1ccc(Nc2nc(-c3ccc4c(c3)OCO4)nc3ccccc23)cc1 3.16 µM
CCOC(=O)c1c(NC(=O)CCc2ccc(CC)o2)sc(C)c1C 5.62 µM
Cc1cc(O)c(-c2cc(O)c(C)cc2O)cc1O 0.794 µM
Cc1ccc2c(c1)nnn2C1CCN(CC(=O)N2c3ccccc3CC2C)CC1 (stereo not given) 10 µM
C(=N\N1CCN(C2c3ccccc3-c3ccccc32)CC1)/c1cccnc1 0.251 µM
O=C(c1cnccn1)N1CCC2(CCCN(Cc3nccs3)C2)CC1 15.8 µM
COc1ccc(Oc2c(C=O)c3ccccc3n2C)cc1 2.82 µM
Cc1snc(SCC(=O)N/N=C(\N)COc2cccc(C(F)(F)F)c2)c1C#N 4.47 µM
Cc1cc(NC(=O)c2ccco2)ccc1-n1cnnn1 17.8 µM
CC(C)(C)c1nc(SCC(=O)Nc2ccc3c(c2)OCCO3)c2ccccc2n1 1.78 µM
Cc1cccc(CNc2ncncc2-c2cccnc2)c1 10 µM
O=C(NCCCn1ccnc1)Nc1ccc(Cl)cc1 0.0562 µM
O=C(COc1ccc(Cl)cc1)N(Cc1ccccc1)c1ccccn1 0.501 µM
Cc1cccc2c1OCC/C2=N\NC(=O)COc1ccccc1 3.16 µM
CCOC(=O)c1c(C)c(C(=O)N2CCCCCC2)c(C)n1C 7.08 µM
COc1cc(/C=N/Nc2snc(SC)c2C#N)cc(OC)c1OC 14.1 µM
O=C(CSc1nnc(-c2ccccn2)n1Cc1ccco1)Nc1ccc2c(c1)OCO2 6.31 µM
CNc1nc(C)cc(C)c1S(=O)(=O)c1ccc(Cl)cc1 0.708 µM
O=C(Cc1ccccc1)NC(NCCc1ccccc1)C(Cl)(Cl)Cl (stereo not given) 0.794 µM
O=C1C2Sc3[nH]c(=O)sc3C(c3ccccc3)C2C(=O)N1c1ccccc1 (stereo not given) 2.24 µM
COc1ccccc1NCc1nnc(SCC(=O)N/N=C/c2ccco2)n1-c1ccc(Cl)cc1Cl 4.47 µM
O=C(CSc1nc2ccccc2s1)NNC(=S)Nc1ccc(Br)cc1 2.82 µM

AC50, inactive:
CN(C)CCC=C1c2ccccc2C=Cc2ccccc21
